Out of some 87,000 compounds screened, about 360 (0.41%) were called active. The sample holds actives, similar compounds and a random draw of the others, so the mix is not that of the screen. A number with no mark means an inactive call. Rule as the data show it: active = cytotoxicity above about 50%; inactive = the rest.

This test can be described thus: cytotoxicity in HT1080 fibrosarcoma cells, cell-based, fluorescence readout (AID 620).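 Also: cells exposed to compound overnight then 4 h with Alamar Blue; 0% = vehicle DMSO and 100% = killing control.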 To be noted: HT1080 viability, at 10 µM, active compounds read high.
Regarding `CCOC(=O)C1Cc2ccccc2CN1` (stereo not given), the cytotoxicity is -7.6%.

On to `CCOC(=O)c1[nH]c(C)c(C(=O)Nc2ccc(C)c(F)c2)c1C`, for which the cytotoxicity was -2.9%.

As to `OCCN1CCN(CCCN2c3ccccc3Sc3ccc(Cl)cc32)CC1`, the cytotoxicity was 22.8%.

In the case of `Cc1nn(-c2ccccc2)c(C)c1C(=O)OCC(=O)NCc1ccco1`, the cytotoxicity was -6.6%.

Turning to `COC(=O)[C@H](C)NC(=O)Nc1ccc(S(N)(=O)=O)cc1`, the cytotoxicity is -17.4%.

As to `COCCOC(=O)c1[nH]c2c(c1C)C(=O)CC(c1ccc(F)cc1)C2` (stereo not given), the cytotoxicity is -9%.

In the case of `Cc1cc(C)n2cc(CSc3nc4cc(Cl)ccc4o3)nc2n1`, the cytotoxicity was 1%.

In the case of `COc1ccc(OC)c(C2CC(=O)c3c([nH]c(C(=O)OCC4CCCO4)c3C)C2)c1` (stereo not given), the cytotoxicity is -5.3%.

For `CCOC(=O)c1ccccc1NC(=O)Cn1c(-c2nonc2N)nc2ccccc21`, the cytotoxicity was 60.4% (active).

For the compound `CCSc1nccc(-c2nn(-c3ccc(C)cc3)ccc2=O)n1`, the cytotoxicity was 29%.

Regarding `O=C(NCC(c1cccnc1)N1CCN(c2ccccc2F)CC1)c1ccccc1` (stereo not given), the cytotoxicity is -1.1%.

Regarding `C=C(C)COc1ccc(-c2n[nH]c(C)c2-c2ccc(Br)cc2)c(O)c1`, the cytotoxicity was 50.7% (active).

For `N#CC1=C2SCC(O)(c3ccccc3)N2C(=O)CC1c1ccccc1` (stereo not given), the cytotoxicity was 63.1% (active).

For `COCCn1nnnc1C(c1ccc2ncccc2c1)N1CCN(c2ccccc2F)CC1` (stereo not given), the cytotoxicity was -18.9%.

As to `CNC(=O)CSc1nnc(-c2ccco2)n1-c1ccccc1OC`, the cytotoxicity is 25.4%.

With `COc1ccc(CC2C(=O)OC(C)(C)OC2=O)cc1`, the cytotoxicity is -9.2%.

On to `COC(=O)c1ccc(OC(=O)c2ccc(OCc3c(C)noc3C)c(OC)c2)cc1`, for which the cytotoxicity is -2%.

As to `COc1ccc(CS(=O)(=O)/C(Cl)=C(/Cl)C(=O)Nc2ccc(OC)nc2)cc1`, the cytotoxicity was 63.1% (active).

For `N=c1n(CCOc2ccccc2)c2ccccc2n1CCN1CCOCC1`, the cytotoxicity is 6.2%.

With `Cc1ccc(-n2c(-c3ccc(Br)cc3)c[n+]3c2CCc2ccc4cccnc4c2-3)cc1`, the cytotoxicity is 63.8% (active).

Take `CN1C(=O)CSc2ccc(NC(=O)N3CCN(c4ccccn4)CC3)cc21`: the cytotoxicity was -6.2%.

Turning to `c1ccc(-c2nnc(-c3ccccn3)nc2NC2CCCCC2)cc1`, the cytotoxicity is 50.7% (active).

Turning to `Cc1ccc(SCC(=O)NCCCN2CCOCC2)cc1`, the cytotoxicity was 4.3%.

In the case of `CS(=O)(=O)N(CC(=O)N1CCN(c2ccccc2)CC1)C1CCCCC1`, the cytotoxicity was -5.1%.

On to `COc1cccc(NC(=O)Nc2ccc3c(c2)N(C)C(=O)CS3)c1`, for which the cytotoxicity is 6%.

On to `COc1cccc(C(=O)Nc2ccc(F)cc2F)c1`, for which the cytotoxicity is -7.7%.

`COC(=O)c1ccc(NC(=O)COc2ccc(S(=O)(=O)N3CCCCC3)cc2)cc1`: the cytotoxicity is -6.1%.

As for `Cc1n[nH]c(C)c1S(=O)(=O)N1CCCC(C(=O)NCc2cccs2)C1` (stereo not given), the cytotoxicity is 2.8%.

In the case of `Cc1csc(NC(=O)CN2C(=O)C3CC=CCC3C2=O)n1` (stereo not given), the cytotoxicity was -13.5%.

Turning to `CCOC(=O)N1CCC(NC(=O)c2ccc3c(c2)sc2nc(-c4cccc(OC)c4)cn23)CC1`, the cytotoxicity is 11.5%.

Consider `CCn1ncc(C2=NOC(C(=O)NCc3ccccc3)C2)c1C` (stereo not given), for which the cytotoxicity was 53.9% (active).

As to `Cc1cc(C)n(-c2nc3ccccc3nc2N2CCOCC2)n1`, the cytotoxicity is -0.9%.

Regarding `COc1ccc(NS(=O)(=O)Cc2ccccc2Cl)cn1`, the cytotoxicity is 14.8%.

On to `COC(=O)[C@@]1(Cc2ccccc2)[C@H]2c3cc(C(=O)N(C)C)n(Cc4ccc(S(C)(=O)=O)cc4)c3C[C@H]2CN1C(=O)c1ccccc1`, for which the cytotoxicity was 2.9%.

Consider `Cc1cc(C)c(C)c(S(=O)(=O)NCC(=O)N2CCCC2)c1C`, for which the cytotoxicity is 6.8%.

With `CCOC(=O)CSCC(=O)Nc1ccc(S(=O)(=O)N2CCCCC2)cc1`, the cytotoxicity is 6.7%.

Take `O=c1[nH]c2ccccc2nc1N1CCOCC1`: the cytotoxicity is -5%.

On to `CN1CC=C2C(C#N)=C(N)C(C#N)(C#N)[C@H](c3ccoc3)[C@H]2C1`, for which the cytotoxicity was -7.5%.

With `Cc1noc(/C=C/c2ccco2)c1S(=O)(=O)N1CCC(C(=O)N(C)Cc2ccccc2)CC1`, the cytotoxicity was -4.4%.

For the compound `CC(C(=O)N=c1sc2ccccc2n1C)N1C(=O)C2CC=CCC2C1=O` (stereo not given), the cytotoxicity was -11%.

As to `OCCN1CCN(CCCN2c3ccccc3Sc3ccc(C(F)(F)F)cc32)CC1`, the cytotoxicity is 91.7% (active).

On to `COc1ccc(N2CCCCn3c2nc2c3c(=O)[nH]c(=O)n2C)cc1`, for which the cytotoxicity is 3.8%.

`CCCCCc1nnc(NC(=O)CS(=O)(=O)Cc2ccccc2)s1`: the cytotoxicity was -1.5%.

As to `Cc1ccc(S(=O)(=O)N2C(=S)SCC2(C)C)cc1`, the cytotoxicity was 14.3%.

As to `Cc1nnc(NC(=O)CSc2nccn2-c2cccc(C)c2C)s1`, the cytotoxicity was 54.7% (active).

For `CCOC(=O)CNC(=O)C(Cc1ccccc1)NS(=O)(=O)c1ccc2c(c1)CCC(=O)N2` (stereo not given), the cytotoxicity is 0.8%.

Regarding `COc1ccc(N(CC(=O)Nc2cc(Cl)ccc2OC)S(=O)(=O)c2c(C)noc2C)cc1`, the cytotoxicity was 53.8% (active).

`CCOc1ccc(-c2nnc3sc(-c4ccccc4OC)nn23)cc1`: the cytotoxicity is 22%.

Turning to `CCOc1ccc(NC2=NC(C(=O)NCc3ccccc3)CC(=O)N2)cc1` (stereo not given), the cytotoxicity is 7.4%.

With `COc1ccccc1OCCn1cc(C#N)c2ccccc21`, the cytotoxicity is -3.5%.

Turning to `Cc1ccc(-c2noc(CCCN3C(=O)c4ccccc4C3=O)n2)cc1`, the cytotoxicity was -3.5%.

As to `COc1ccc2c(c1OC)C(=O)OC2Nc1ncc(Br)cc1Br` (stereo not given), the cytotoxicity was 6.2%.

Regarding `CCCCc1ccc(-c2nc(N)n[nH]2)cc1`, the cytotoxicity was 5.5%.

On to `CCOc1ccccc1C(=O)N1CCN(c2cccc(Cl)c2)CC1`, for which the cytotoxicity was 50.8% (active).

As for `COc1ccc(S(=O)(=O)n2nc(-c3cc(OC)c(OC)c(OC)c3)cc2N)cc1OC`, the cytotoxicity is 1.5%.

As to `Fc1ccc(C2=Nn3c(nnc3-c3n[nH]c4c3CCC4)SC2)cc1`, the cytotoxicity was 5.8%.

In the case of `COC(=O)C1=C(C)C(c2ccc(OC)cc2OC)NC(=O)N1` (stereo not given), the cytotoxicity is 2.9%.

As for `N#CC1=C(N)C(C#N)(C#N)[C@H](c2ccoc2)[C@H]2CN(Cc3ccccc3)CC=C12`, the cytotoxicity is 66.1% (active).

Turning to `COc1ccc(CCNS(=O)(=O)c2ccc(N3CCCC3=O)cc2)cc1`, the cytotoxicity is -12.5%.

With `CCn1cnc2scc(-c3ccccc3)c2c1=O`, the cytotoxicity is 6%.

Take `Cc1ccc(C2NC(=O)c3ccccc3N2)s1` (stereo not given): the cytotoxicity is 57.7% (active).

As for `OCCc1ccc(-c2ccc(Cl)cc2)o1`, the cytotoxicity is 0.4%.

Take `CCn1c(SCC(=O)c2ccc(NS(=O)(=O)c3ccccc3)cc2)nnc1-c1cccs1`: the cytotoxicity is -0.1%.

Take `CCN1CCN(c2ncc3c(n2)CC(c2ccc(OC)c(OC)c2)CC3=O)CC1` (stereo not given): the cytotoxicity is -13%.

With `Cc1cc(-n2c(C)cc(C(=O)COc3ccc4ccc(=O)oc4c3)c2C)no1`, the cytotoxicity is 7.7%.

Turning to `CCOC(=O)CS(=O)(=O)c1nc(-c2ccc(F)cc2)cc(C(F)(F)F)n1`, the cytotoxicity was 56.6% (active).

As for `CCOC(=O)c1cc(-c2ccc(C)o2)nn1CCC#N`, the cytotoxicity is 0.3%.

On to `c1ccc(CNCCN2CCNCC2)nc1`, for which the cytotoxicity is 6.5%.

As to `CCCCNC(=O)c1ccc2c(c1)N(CC)C(=O)c1ccccc1S2(=O)=O`, the cytotoxicity is -4.4%.

For `CCOC(=O)c1ccc(NC(=O)c2c(C)[nH]c(C(=O)OCC)c2C)cc1`, the cytotoxicity was 5.5%.

Consider `NS(=O)(=O)c1ccc(Nc2nc(-c3ccc4ccccc4c3)cs2)cc1`, for which the cytotoxicity was -2.9%.

Consider `O=S(=O)(c1ccc(N2CCC(c3ccc(Cl)cc3)=N2)cc1)N(CCO)CCO`, for which the cytotoxicity is -11.6%.

With `C=CCN1C(=O)S/C(=C/c2ccsc2)C1=O`, the cytotoxicity was 2.6%.

Take `COC(=O)c1ccccc1NC1=C/C(=N\S(=O)(=O)c2cccs2)c2ccccc2C1=O`: the cytotoxicity is -53%.

`COc1ccccc1-n1cnc2cc(NCc3ccccn3)ccc21`: the cytotoxicity is -10%.

Consider `CCOc1cc(C2CC(=O)Nc3cc(C)c(C)cc32)ccc1O` (stereo not given), for which the cytotoxicity was -0.2%.

For `CC1CCCCN1C(=O)CSc1ccc(-c2ccc(F)cc2)nn1` (stereo not given), the cytotoxicity was -10.9%.

As for `COC(=O)c1[nH]c2c(c1C)C(=O)CC(c1cc(OC)ccc1OC)C2` (stereo not given), the cytotoxicity is -2.1%.

With `CCN1CCN(c2ncc3c(n2)CC(c2cc(OC)c(OC)c(OC)c2)CC3=O)CC1` (stereo not given), the cytotoxicity was 51.1% (active).

For `CCC(=O)Nc1nonc1-c1nc2ccccc2n1Cc1ccc(Cl)c(Cl)c1`, the cytotoxicity was -2.7%.

Take `COc1ccccc1-c1cc(C(F)(F)F)nc(S(=O)(=O)CCCC(=O)N2CCCCC2C)n1` (stereo not given): the cytotoxicity is 18.6%.

`COc1cc(C2C(C#N)=C(N)Oc3cc(O)ccc32)cc2c1OCO2` (stereo not given): the cytotoxicity is -6.6%.

Turning to `CCCNC(=O)C1CCN(c2ccc(S(=O)(=O)N3CCOCC3)cc2Cl)CC1`, the cytotoxicity was -9.5%.

Turning to `Cc1ccc(Nc2cc(C)nn2-c2nc(C)cc(=O)[nH]2)cc1`, the cytotoxicity was 65.9% (active).

For `COc1cc(C2CC(=O)c3c([nH]c(C(=O)OCCOC(C)C)c3C)C2)cc(OC)c1OC` (stereo not given), the cytotoxicity is -1.3%.

With `Cc1cc(C(=O)CSc2nnc(-c3ccccc3F)o2)c(C)n1Cc1cccs1`, the cytotoxicity is -6.5%.

Regarding `Cc1c(C(=O)O)[nH]c2c1C(=O)CC(c1ccc(Cl)cc1)C2` (stereo not given), the cytotoxicity is -4.3%.

With `COc1ccc2[nH]c(=O)c(C(c3nnnn3C3CCCC3)N3CCN(Cc4ccc5c(c4)OCO5)CC3)cc2c1` (stereo not given), the cytotoxicity was -0.4%.

Consider `CC1=C(C)/C(=N/OC(=O)c2cccc([N+](=O)[O-])c2)C=CC1=O`, for which the cytotoxicity is 7.5%.

Turning to `Nc1ccc(-c2nc3ccccc3[nH]2)cc1`, the cytotoxicity was -3.5%.

As for `CCc1c(C)nc2ncnn2c1NCCc1ccccc1`, the cytotoxicity is -9.2%.

`Cc1ccc(-c2cc(NC(=O)CCl)n(-c3ccccc3)n2)cc1`: the cytotoxicity is 60.4% (active).

Consider `CCOC(=O)Nc1sc(C(=O)N(CC)CC)c(C)c1C(=O)OCC`, for which the cytotoxicity was -6%.

Turning to `C/C=C/COC(=O)c1[nH]c2c(c1C)C(=O)CC(c1ccco1)C2` (stereo not given), the cytotoxicity was 65.5% (active).

For the compound `Cc1ccccc1NS(=O)(=O)c1ccc(NC(=O)c2ccco2)cc1`, the cytotoxicity is 2.4%.

Regarding `COc1ccccc1-n1cnc2cc(C(=O)NCc3ccco3)ccc21`, the cytotoxicity was -2.4%.

As for `CN1C(=O)CC(Sc2ncccc2C(=O)O)C1=O` (stereo not given), the cytotoxicity is 1.8%.

Turning to `C=CCOC(=O)c1[nH]c2c(c1C)C(=O)CC(c1ccco1)C2` (stereo not given), the cytotoxicity was 67.5% (active).

In the case of `O=C1c2[nH]nc(-c3ccccc3O)c2C(c2cccc(Cl)c2)N1Cc1ccco1` (stereo not given), the cytotoxicity was 3.9%.

With `Cc1c(NC(=O)c2ccccc2)c(=O)n(-c2ccccc2)n1C`, the cytotoxicity was -12.6%.

For the compound `COC(=O)C(NC(=O)c1ccco1)(Nc1nc(C2CC2)cs1)C(F)(F)F` (stereo not given), the cytotoxicity was 1.9%.

As to `COc1ccc2nc(NC(=O)c3cccc(OCc4c(C)noc4C)c3)sc2c1`, the cytotoxicity was 57.3% (active).

Regarding `COc1ccc(NC(=O)CCN2CCN(S(=O)(=O)c3ccc(Cl)cc3)CC2)cc1`, the cytotoxicity is -5.2%.

As for `CCSc1nnc(-c2ccc(S(=O)(=O)N3CCOCC3)cc2)n1CC1CCCO1` (stereo not given), the cytotoxicity was -1.1%.

Regarding `O=C1OC(Nc2nccs2)c2ccccc21` (stereo not given), the cytotoxicity is 19.8%.
